# Source: PubChem BioAssay AID1159580 (chemical genetic matrix, 2015)
# Out of some 5,500 compounds screened, about 2,000 (36%) were called active. About 18% were inconclusive and are not listed. Some of the results follow. A number with no mark means an inactive call. No stated cut-off is given here; in the data, active means normalized growth mostly below about 0.91 (no sharp cut-off); inconclusive means no clear call, values can overlap the other calls; inactive means mostly above about 0.92.
# Experiment: chemical genetic growth profiling, strain panel (AID 1159580);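 further: tested at 20 µM; growth read once vehicle control cultures reached saturation at 30 °C; 1 = growth at the plate median or of vehicle wells; lower values mean less growth of the strain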
# Details: S. cerevisiae deletion strains, growth OD
# [1] = locus YAL013W, strain DEP1, hits give low values
# [2] = locus YBR229C, strain ROT2, hits give low values
# [3] = locus YDL101C, strain DUN1, hits give low values
# [4] = locus YDL134C, strain PPH21, hits give low values
# [5] = locus YDR150W, strain NUM1, hits give low values
# [6] = locus YEL061C, strain CIN8, hits give low values
# [7] = locus YGR078C, strain PAC10, hits give low values
# [8] = locus YHR030C, strain SLT2, hits give low values
# [9] = locus YHR087W, strain rtc3, hits give low values
# [10] = locus YJR043C, strain POL32, hits give low values
# [11] = locus YJR075W, strain HOC1, hits give low values
# [12] = locus YKL190W, strain CNB1, hits give low values
# [13] = locus YLR039C, strain RIC1, hits give low values
# [14] = locus YLR058C, strain SHM2 (second series), hits give low values
# [15] = locus YLR085C, strain ARP6, hits give low values
# [16] = locus YLR262C, strain YPT6, hits give low values
# [17] = locus YML094W, strain GIM5, hits give low values
# [18] = locus YMR219W, strain ESC1, hits give low values
# [19] = locus YMR263W, strain SAP30, hits give low values
# [20] = locus YNL128W, strain TEP1, hits give low values
# [21] = locus YNL153C, strain GIM3, hits give low values
# [22] = locus YNL298W, strain CLA4 (second series), hits give low values
# [23] = locus YNL322C, strain KRE1, hits give low values
# [24] = locus YNR030W, strain Alg12, hits give low values
# [25] = locus YOL006C, strain TOP1, hits give low values
# [26] = locus YPL055C, strain LGE1, hits give low values
# [27] = locus YPL241C, strain CIN2, hits give low values
# [28] = locus YPR135W, strain CTF4, hits give low values
compound,measurement,setting,value
S=c1nc(-c2ccccc2)[nH][nH]1,normalized growth,[1],0.997
same,normalized growth,[2],1.01
same,normalized growth,[3],1.02
same,normalized growth,[4],0.979
same,normalized growth,[5],1.01
same,normalized growth,[6],0.992
same,normalized growth,[7],0.988
same,normalized growth,"locus YGR229C, strain SMI1, hits give low values",0.994
same,normalized growth,[8],1.06
same,normalized growth,[9],1.01
same,normalized growth,[10],0.99
same,normalized growth,[11],0.982
same,normalized growth,[12],0.982
same,normalized growth,[13],1.02
same,normalized growth,[14],0.999
same,normalized growth,[15],1.03
same,normalized growth,[16],0.991
same,normalized growth,[17],1.11
same,normalized growth,[18],0.999
same,normalized growth,[19],0.998
same,normalized growth,"locus YMR307W, strain GAS1, hits give low values",1.08
same,normalized growth,[20],0.985
same,normalized growth,[21],0.998
same,normalized growth,[22],0.992
same,normalized growth,[23],1
same,normalized growth,[24],1.01
same,normalized growth,[25],1.06
same,normalized growth,[26],1.03
same,normalized growth,[27],1.01
same,normalized growth,[28],1.02
CSc1nc(Sc2n[nH]c(-c3ccccc3)n2)cc(Sc2n[nH]c(-c3ccccc3)n2)n1,normalized growth,"locus YAR019C, strain CDC15, hits give low values",1.01
same,normalized growth,"locus YBL105C, strain PKC1, hits give low values",0.99
same,normalized growth,"locus YBR135W, strain CKS1, hits give low values",0.999
same,normalized growth,"locus YBR136W, strain MEC1, hits give low values",1
same,normalized growth,"locus YBR160W, strain CDC28, hits give low values",1
same,normalized growth,"locus YDL017W, strain CDC7, hits give low values",0.995
same,normalized growth,"locus YDL028C, strain MPS1, hits give low values",1.03
same,normalized growth,[3],0.991
same,normalized growth,"locus YDL108W, strain KIN28, hits give low values",1.01
same,normalized growth,"locus YDL132W, strain cdc53, hits give low values",0.995
same,normalized growth,"locus YDL214C, strain PRR2, hits give low values",1.01
same,normalized growth,"locus YDR052C, strain DBF4, hits give low values",0.995
same,normalized growth,"locus YDR054C, strain cdc34, hits give low values",0.984
same,normalized growth,"locus YDR226W, strain ADK1, hits give low values",1.01
same,normalized growth,"locus YDR477W, strain SNF1, hits give low values",1.01
same,normalized growth,"locus YER123W, strain YCK3, hits give low values",1.03
same,normalized growth,"locus YER133W, strain GLC7, hits give low values",1
same,normalized growth,"locus YFL009W, strain cdc4, hits give low values",1
same,normalized growth,"locus YFL029C, strain CAK1, hits give low values",1.02
same,normalized growth,"locus YFR003C, strain YPI1, hits give low values",0.99
same,normalized growth,"locus YFR019W, strain FAB1, hits give low values",1
same,normalized growth,"locus YFR028C, strain CDC14, hits give low values",1.01
same,normalized growth,"locus YGR040W, strain KSS1, hits give low values",1.02
same,normalized growth,"locus YGR052W, strain FMP48, hits give low values",1
same,normalized growth,"locus YGR092W, strain DBF2, hits give low values",1.01
same,normalized growth,[8],1.13
same,normalized growth,"locus YHR079C, strain IRE1, hits give low values",0.928
same,normalized growth,"locus YHR082C, strain KSP1, hits give low values",1.22
same,normalized growth,"locus YHR205W, strain SCH9, hits give low values",1
same,normalized growth,"locus YIL147C, strain SLN1, hits give low values",1.01
same,normalized growth,"locus YJL095W, strain BCK1, hits give low values",0.875
same,normalized growth,"locus YJL128C, strain PBS2, hits give low values",0.978
same,normalized growth,"locus YJL157C, strain FAR1, hits give low values",1.02
same,normalized growth,"locus YJR016C, strain ILV3, hits give low values",1.01
same,normalized growth,"locus YJR066W, strain TOR1 (second series), hits give low values",1.01
same,normalized growth,"locus YJR066W, strain TOR1, hits give low values",1.2
same,normalized growth,"locus YKL048C, strain ELM1, hits give low values",1.01
same,normalized growth,"locus YKL067W, strain YNK1, hits give low values",1.01
same,normalized growth,"locus YKL101W, strain HSL1, hits give low values",1.01
same,normalized growth,"locus YKL193C, strain SDS22, hits give low values",1.02
same,normalized growth,"locus YKL203C, strain TOR2, hits give low values",1.09
same,normalized growth,"locus YLR113W, strain HOG1, hits give low values",0.855 (active)
same,normalized growth,"locus YLR133W, strain CKI1, hits give low values",1.01
same,normalized growth,"locus YLR403W, strain SFP1, hits give low values",1.03
same,normalized growth,"locus YML070W, strain DAK1, hits give low values",1.01
same,normalized growth,"locus YMR001C, strain CDC5, hits give low values",1.01
same,normalized growth,"locus YMR205C, strain PFK2 (second series), hits give low values",1.02
same,normalized growth,"locus YMR277W, strain FCP1, hits give low values",1.02
same,normalized growth,"locus YNL006W, strain LST8, hits give low values",1
same,normalized growth,"locus YNL020C, strain ARK1, hits give low values",1.01
same,normalized growth,"locus YNL161W, strain CBK1, hits give low values",1
same,normalized growth,"locus YNL183C, strain NPR1, hits give low values",0.929
same,normalized growth,"locus YNL207W, strain RIO2, hits give low values",1.01
same,normalized growth,"locus YNL222W, strain SSU72, hits give low values",1.01
same,normalized growth,"locus YNL307C, strain MCK1 (second series), hits give low values",1.01
same,normalized growth,"locus YOL078W, strain AVO1, hits give low values",1.02
same,normalized growth,"locus YOL136C, strain PFK27, hits give low values",1.03
same,normalized growth,"locus YOR061W, strain CKA2, hits give low values",1.02
same,normalized growth,"locus YOR119C, strain RIO1, hits give low values",1.05
same,normalized growth,"locus YOR231W, strain MKK1, hits give low values",0.913
same,normalized growth,"locus YOR329C, strain SCD5, hits give low values",1
same,normalized growth,"locus YPL031C, strain PHO85, hits give low values",1.02
same,normalized growth,"locus YPL153C, strain RAD53, hits give low values",1.01
same,normalized growth,"locus YPL204W, strain HRR25, hits give low values",1.01
same,normalized growth,"locus YPL209C, strain IPL1, hits give low values",0.998
same,normalized growth,"locus YPL256C, strain CLN2, hits give low values",0.89
same,normalized growth,"locus YPR025C, strain CCL1, hits give low values",1.01
same,normalized growth,"locus YPR106W, strain ISR1, hits give low values",1
same,normalized growth,"locus YPR111W, strain DBF20, hits give low values",1
same,normalized growth,"strain NNK1, hits give low values",1.01
same,normalized growth,"strain TSCII, hits give low values",1.01
O=c1nc(-c2ccccc2)nc(-c2ccccc2)[nH]1,normalized growth,[1],0.985
same,normalized growth,[2],1
same,normalized growth,"locus YCL061C, strain MRC1, hits give low values",0.999
same,normalized growth,[3],1.03
same,normalized growth,[4],0.955
same,normalized growth,[5],0.993
same,normalized growth,[6],0.97
same,normalized growth,[7],1
same,normalized growth,[8],0.972
same,normalized growth,[9],0.987
same,normalized growth,[10],0.986
same,normalized growth,[11],1
same,normalized growth,[12],0.96
same,normalized growth,[13],0.922
same,normalized growth,[14],0.993
same,normalized growth,[15],0.951
same,normalized growth,[16],0.902
same,normalized growth,[17],1.08
same,normalized growth,[18],1
same,normalized growth,[19],1.01
same,normalized growth,[20],0.968
same,normalized growth,[21],1.01
same,normalized growth,[22],0.944
same,normalized growth,[23],0.984
same,normalized growth,[24],0.989
same,normalized growth,[25],0.932
same,normalized growth,[26],1.01
same,normalized growth,[27],1.03
same,normalized growth,[28],0.991
